High-throughput results deposited in PubChem BioAssay by National Center for Advancing Translational Sciences (NCATS).
Only some compounds are listed: those with a hit (about 12% of all), similar ones and a draw of the others.
Sfp PPTase inh: qHTS Assay for Inhibitors of Bacillus subtilis Sfp phosphopantetheinyl transferase (PPTase) | Biochemical Sfp PPTase activity, qHTS | 310,000 compounds, 3.5% hits | AID 1490, 2009 | 4'-phosphopantetheinyl transferase ffp (Bacillus subtilis), Q9F4F7 | Potency, µM, for inactives: largest response in the series, negative = inhibition, most hits filed as inhibitors;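 note: the enzyme is Sfp with the accession as filed and its product quenches rhodamine fluorescence; 0% = enzyme reaction without inhibitor and -100% = no enzyme wells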
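With Hepes-Na pH 7.6 buffer containing 10 mM MgCl2, Sfp (15 nM) modified BHQ-2-YbbR (12.5 uM) using rhodamine-CoA (5 uM). Two reads 30 minutes apart at 525/598 nm yielded each well's rate.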
JMJD2A Tudor: qHTS Assay for Inhibitors of JMJD2A-Tudor Domain; Lysine-specific demethylase 4A (Homo sapiens), O75164; AlphaScreen JMJD2A-Tudor / H3K4me3 peptide binding; Potency, µM (titrated, usually from 114 µM), without a hit: top-dose activity change, negative = inhibition, actives largely listed as inhibitors; 390,000 compounds, 4.4% hits; note: % is set by controls: 0 for no effect and ±100 for the full control effect; nearly all actives have a fitted effect of over 50% in size
BAZ2B block: qHTS Assay for Inhibitors of BAZ2B. AlphaScreen BAZ2B-H3K14Ac peptide displacement. 360,000 compounds, 4.4% hits. Potency, µM (doses to about 114 µM), for the others: at the highest dose activity change, negative = inhibition, most hits filed as inhibitors. Bromodomain adjacent to zinc finger domain protein 2B (Homo sapiens), Q9UIF8. AID 504333, 2011; note: % is set by controls: 0 for no effect and ±100 for the full control effect; nearly all actives have a fitted effect of over 60% in size
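Inhibition is scored as reduced AlphaScreen emission. The BAZ2B/b-H3(5-23)K14Ac complex (50 nM each) in PBS pH 7.4, 0.01% Tween-20 meets compound (up to 110 uM) for 30 min at RT before bead addition.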
HP1b binding inh: HTS for Inhibitors of HP1-beta Chromodomain Interactions with Methylated Histone Tails; Chromobox protein homolog 1 (Homo sapiens), P83916; AlphaScreen HP1-beta / biotin-H3K9me3 peptide binding; Potency, µM (highest dose often 114 µM), without a hit: at the highest dose activity change, negative = inhibition, actives largely listed as inhibitors; 390,000 compounds, 0.56% hits; AID 540317, 2011; note: nearly all actives have a fitted effect of over 70% in size
Target sequence (P83916 whole entry, looked up): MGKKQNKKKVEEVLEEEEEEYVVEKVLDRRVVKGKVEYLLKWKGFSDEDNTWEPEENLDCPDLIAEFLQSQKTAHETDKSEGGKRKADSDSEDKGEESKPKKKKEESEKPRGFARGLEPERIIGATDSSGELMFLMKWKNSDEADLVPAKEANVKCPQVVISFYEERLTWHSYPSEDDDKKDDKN
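HP1-beta protein (50 nM final) preincubated 30 min at room temperature with biotinylated H3(1-18)K9me3 peptide (50 nM) in PBS pH 7.4, 0.01% Tween-20, then compound added for 30 min. AlphaScreen streptavidin donor/nickel chelate acceptor beads (10 ug/mL final), 30 min dark, luminescence read.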
G9a inh: qHTS Assay for Inhibitors of Histone Lysine Methyltransferase G9a; Potency, µM (top dose mostly 102 µM), for the others: top-dose activity, negative = inhibition, most hits filed as inhibitors; Histone-lysine N-methyltransferase EHMT2 (Homo sapiens), Q96KQ7; G9a H3K9 monomethylation, AlphaScreen, 2 h; 350,000 compounds, 8.8% hits; note: % is set by controls: 0 for no effect and ±100 for the full control effect; nearly all actives have a fitted effect of over 75% in size
Target sequence (Q96KQ7 913-1193 limits assumed): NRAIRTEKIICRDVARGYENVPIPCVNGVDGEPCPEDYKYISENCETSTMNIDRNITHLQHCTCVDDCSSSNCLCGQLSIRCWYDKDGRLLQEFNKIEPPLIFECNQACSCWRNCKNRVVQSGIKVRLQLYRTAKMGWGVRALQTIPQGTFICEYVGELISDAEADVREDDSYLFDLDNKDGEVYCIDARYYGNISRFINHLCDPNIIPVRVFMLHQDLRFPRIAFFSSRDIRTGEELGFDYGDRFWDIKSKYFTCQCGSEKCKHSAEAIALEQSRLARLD
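G9a (20 nM) preincubated 15 min RT with compounds, then 500 nM biotinylated H3K9 peptide and 20 uM SAM added; 2 h RT reaction. Monomethyl-H3K9 product detected by AlphaScreen with anti-H3K9me1 antibody, streptavidin donor and anti-rabbit IgG acceptor beads.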
* = called active by the depositor; ? = inconclusive; / = no result given; [ ] = remark or other dose. Calls come from the whole dose curve; as a rule, active = well fitted curve in the direction sought with a large enough effect; inconclusive = small, poorly fitted or top-dose-only effect, or another doubt; inactive = no such curve, though single readings can be large; an effect the other way counts as inactive or inconclusive. Potency is the fitted concentration of half-maximal effect.

SMILES	Sfp PPTase inh	JMJD2A Tudor	BAZ2B block	HP1b binding inh	G9a inh
COc1ccc(Br)cc1C1Sc2ccccc2NC2=C1C(=O)c1ccccc12 (stereo not given)	/	-8.3%	/	18.3%	-5.7%[59 µM]
CCc1cccc(C)c1NS(=O)(=O)c1cc2[nH]c(=O)c(=O)[nH]c2cc1C	/	-2.3%	5.2%	32.1%	-4.0%[59 µM]
COc1ccc(/C=N/n2c(=S)n(C)c3ccccc32)cc1OC	1.3%	?	?	-2.8%	?
CCC(=O)NC(=S)NNC(=O)c1ccc([N+](=O)[O-])cc1	79.4µM*	79.4µM*	15.0%[57.1 µM]	4.9%	?
CCN1CCN(c2cc(C)c3cc(NC(=O)c4ccc(OC)c(OC)c4)ccc3n2)CC1	-7.2%	-32.8%	-27.6%	11.0%	70.8µM*
CCCNC(=O)c1c(NC(=O)c2ccccc2)sc2c1CCC(C(C)(C)C)C2 (stereo not given)	/	16.6%	-5.9%	55.9%	-1.9%[59 µM]
Cc1ccc(NCc2ccccc2O)c(C)c1	10.3%	?	31.6µM*	-8.4%	44.7µM*
O=C(CSc1n[nH]c(-c2cccnc2)n1)Nc1cccc(Cl)c1	9.4%	-9.2%	2.3%	81.9%	50.1µM*
C=CCSC1=C(C#N)C(c2ccccc2OCC)CC(=O)N1 (stereo not given)	70.8µM*	-19.0%	1.5%	-7.3%	?
CCCC(C)NC(=O)c1c2c(nc3ccccc13)CCC2 (stereo not given)	1.5%	-31.8%	50.1µM*	9.5%	-42.8%
COc1ccc(/C=N/n2c(-c3cc(C)[nH]n3)n[nH]c2=S)cc1OC	56.2µM*	3.55µM*	?	16.3%	/
CCOc1cc(/C=C2/C(=N)N3C(=NC2=O)SN=C3S(=O)(=O)C(C)C)ccc1OC(=O)c1ccco1	-11.2%	-25.0%	-34.9%	-5.2%	35.5µM*
Cc1cc(C)n(-c2nnc3c4ccccc4n(C)c3n2)n1	8.6%	79.4µM*	11.2µM*	41.4%	1.2%
O=S(=O)(c1ccc(F)cc1)N1CCN(CCc2ccccc2)CC1	0.3%	-11.7%	-5.9%	37.7%	/
CCOC(=O)c1ccc(N=C2C(=S)N(c3ccc(C(=O)OCC)cc3)C(=N)N2/N=C/c2ccccc2)cc1	-2.5%	?	-3.0%	-40.7%	3.98µM*
CCOC(=O)C1CCN(C(=O)c2ccc(OC3CCN(C(=O)COC)CC3)cc2)CC1	0.6%	3.2%	-4.7%	30.9%	/
CCN(CC)S(=O)(=O)c1ccc2c(c1)nc(SCC(=O)N1CCOCC1)n2-c1ccccc1OC	-11.9%	-10.8%	?	9.9%	31.6µM*
Cc1ccc(C(=O)CNc2cccc([N+](=O)[O-])c2)cc1	5.4%	-4.8%	0.0%	47.3%	?
CC1CCc2sc(NC(=S)NC(=O)c3ccccc3)c(C#N)c2C1 (stereo not given)	?	-18.5%	?	-11.1%	35.5µM*
CC(C)OC(=O)c1cn(-c2ccccc2)nc1-c1ccco1	8.91µM*	-15.8%	-8.7%	16.6%	7.94µM*
CCOC(=O)c1c(C)[nH]c(N=Nc2ccc(C)cc2)c1C	20µM*	39.8µM*	44.7µM*	?	?
O=S(=O)(c1ccc(F)cc1)N(CC(O)Cn1c2ccccc2c2ccccc21)c1ccccc1 (stereo not given)	/	-15.5%	2.2%[57.1 µM]	29.0%	-25.9%[59 µM]
Cc1cc(C)c2oc(-c3ccc(C)c(NC(=O)/C=C/c4ccco4)c3)nc2c1	/	56.2µM*	?	?	10µM*
COc1ccc(C(=O)Oc2c(Sc3ccccc3)c(C)nn2-c2ccccc2)cc1OC	/	-3.1%	-3.0%	58.6%	?
CCc1ccc(CN2CCc3nc(N4CCN(c5ccccc5F)CC4)ncc3C2)cc1	/	-14.6%	-20.7%	52.3%	-4.8%[12.7 µM]
SMILES	Sfp PPTase inh	JMJD2A Tudor	BAZ2B block	HP1b binding inh	G9a inh
CCCN(CCC)CCNC(=O)CCC(=O)Nc1ccc2nc(N3CCN(C)CC3)cc(C)c2c1	-4.3%	-11.6%	-14.2%	17.6%	?
CCOc1c(Cl)cc(CNCc2ccncc2)cc1OC	21.1%	-7.5%	-31.8%	32.6%	56.2µM*
O=C(NCCCN1CCN(c2ccccc2)CC1)c1ccc2nc(CCc3ccccc3)oc2c1	/	?	-37.5%	-3.7%[57 µM]	?
CNC[C@H]1Oc2ccc(NC(=O)C3CCCCC3)cc2CC(=O)N([C@H](C)CO)C[C@@H]1C	/	-13.3%	/	34.4%	/
C=CCc1cccc([C@@H]2[C@@H](C)CC[C@H]3C(=O)N4[C@@H](c5cc(OC)c(OC)c(OC)c5)c5[nH]c6ccccc6c5C[C@H]4C(=O)N23)c1	-3.8%	/	?	/	50.1µM*
COc1ccc(C2CC(c3ccc4ccccc4c3)=NN2C(=O)COC(=O)C2CCC(=O)N2)cc1 (stereo not given)	-22.7%	?	35.5µM*	-1.4%	?
O=c1cnc2cnc(N3CCNCC3)nc2n1CCc1ccccc1	4.6%	/	/	/	-26.9%[12.7 µM]
COc1ccc(CCNC(=S)NCCc2c[nH]c3ccccc23)cc1	32.4%	?	35.5µM*	-14.2%	44.7µM*
CC(CCc1ccc(O)cc1)NCc1ccc(Br)cc1 (stereo not given)	16.0%	-6.2%	7.1%	33.3%	/
COc1ccccc1NS(=O)(=O)c1ccc(C(=O)Nc2ncccc2O)cc1	/	-21.6%	-10.9%	17.1%	12.6%[59 µM]
CCOC(=O)c1c(-c2ccccc2)csc1NC(=O)CSc1nc(N)cc(N)n1	8.8%	-32.1%	-26.4%	-5.1%	?
Cc1cccc(OCc2nnc(SCC(=O)Nc3ccc(N4CCOCC4)cc3)o2)c1	17.0%	-4.8%	1.0%	24.8%	10.5%[59 µM]
CCN1C(=O)[C@H]2[C@H]3[C@H](O)[C@H](O)C/C(=N/O[C@@H]4O[C@@H](COC(C)=O)[C@@H](OC(C)=O)[C@@H](OC(C)=O)[C@H]4OC(C)=O)[C@H]3CC[C@@H]2C1=O	4.1%	/	/	/	/
Cn1c(SCC(=O)O)nnc1-c1cccc(NC(=O)c2cccc3ccccc23)c1	-5.0%	-4.4%[11.4 µM]	-13.3%	33.2%	31.6µM*
